Results taken from the supplement of paper PMC11417369.
± gives the standard deviation of the averaged measurements. Whole data set: some 25,000 sequences, median “ln(normalized median fluorescence intensity)” near 8.6, cut for the highest 2% near 10. Shown is part of a subset that was picked to be rich in the highest values.

Test system: PfAP2-EXP AP2 domain (GST-tagged)
Test: gcPBM binding intensity (ln(normalized median fluorescence intensity)); higher = stronger DNA binding
Method in brief: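 Binding intensity values are the highest Masliner-normalised natural-log median intensity among replicate spots of either probe orientation. The binding step lasted 1 h in 1× PBS with 1% milk, 0.2 mg/ml BSA, 0.5% salmon testes DNA and 0.03% Triton X-100, using GST-tagged P. falciparum DNA-binding domains expressed in E. coli on an Agilent 4 × 180k array of primer-extended double-stranded 36-bp intergenic genomic probes plus negative controls. Alexa488 anti-GST antibody and a 488 nm scan detected bound protein.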

Sequence | gcPBM binding intensity (ln)
AAAATATATTAAGGCACACACATACAGATATATATA [CACACA_site5951] | 8.9 ± 0.37
AGTTTATAGTGATATTGTACATATATATATATATAT [XGTACX_site572] | 10.2 ± 0.66
TATATATATATATATACATGCATACATATACATACA [TGCATGCA_site897] | 10.2 ± 0.5
TCTTAAGGAAAAGAGTGTACAGAAATTTTTATTAAC [XGTACX_site6139] | 8.67 ± 0.48
ATATATATATGTTTGTGTACTTATGATATCATATAA [XGTACX_site3276] | 9.66 ± 0.099
TTACATATTATACGAAGTACGTACAAATACTTATAT [XGTACX_site8598] | 8.6 ± 0.26
AAAAAAAAAAAAAAATGTACATAAAAATGATATAAT [XGTACX_site4096] | 8.7 ± 0.55
TATATATATATAATAGTGCATAAATAAATATATAAA | 9.65 ± 0.057
ACTAGTAAATTTATATGTACATATATATATATATAG [XGTACX_site2502] | 8.68 ± 0.24
AAAAAAAAAAAAAAAAGTACATATATATATAATTAT [XGTACX_site7836] | 8.54 ± 0.43
TCATGGAATATTTAAAGTACAAAAAGTGTTCTTTAC [XGTACX_site715] | 8.21 ± 0.3
TATAAATAGAGGAAGCGTACATATATATATATATAT [XGTACX_site4993] | 10.1 ± 0.37
TAATATCATTTATGTAGTACTATAACAAGAACTATA [XGTACX_site3618] | 8.33 ± 0.35
ATATATATATATATATGTACATACATACAATCATAT [XGTACX_site6410] | 10.3 ± 0.45
TTCTTCTGTTTTATTACACACCATTTTGTGTATACA [CACACA_site7059] | 8.96 ± 0.35
GTAAGTTGTGCATTCACACACATATAAATATAAATA [CACACA_site7536] | 8.66 ± 0.24
AATAAATATAAATACACACCCATATAAATATAAATA [CACACA_site7264] | 8.64 ± 0.51
ATATAATTAAAATGCTCACACACATAAAAAAAAATT [CACACA_site2148] | 8.43 ± 0.55
TTTTTTTTTTTTTTTTGTACGTAAAAAAATATATAC [XGTACX_site1290] | 8.36 ± 0.22
ATATAAGTACGGCATGCATGCACATTTTTTTATTCC [TGCATGCA_site101] | 10.3 ± 0.23
GTTGTAAAAAGAAAATGTACGTAATAAATATATATA [XGTACX_site3081] | 8.93 ± 0.38
TTTTTAAAACATATCACACATATATATATATATATA [CACACA_site5991] | 10.3 ± 0.41
ATATTGAATTCCAACACATGCAAAACTTTCGGTTTT [TGCATGCA_site485] | 8.8 ± 0.38
TACACATACAGACATACACACATACACATATACACA [CACACA_site6918] | 8.66 ± 0.38

Sequence | gcPBM binding intensity (ln)
TTTTTTTTTTTGAGGAGGACACAAAAATATGCTACC [XGTACX_site756] | 8.53 ± 0.26
ATATATATATATATATGTACATATTATTATTTTGAT [XGTACX_site4752] | 10.1 ± 0.38
TACATATATAAAAAAACACACACATATATATATATA [CACACA_site8315] | 10.1 ± 0.46
TTTATTTAAAAAATAAAAAAAAAAAAAAAAAAAAAA [CACACA_negctrl_site1670] | 7.82 ± 0.38
ATTATATATATAAAGTGTACAAAAAAAAAAAAAAAA [XGTACX_site3134] | 8.46 ± 0.33
CACAGACACGGACACACACACACAAAAAAAAAAAGA [CACACA_site4436] | 8.44 ± 0.57
TGATATATATATATATATATAACACACGCAAAAAAA [TGCATGCA_negctrl_site240] | 8.73 ± 0.51
TATAAACACCCATATAAACACACATATAAACCAACA [CACACA_site8790] | 8.73 ± 0.43
ATAATTAATGATGTATGTACGGAATTTATATATTTG [XGTACX_site5685] | 8.4 ± 0.33
GTATATAATTATATATGTACTAAATAAATATTTTTA [XGTACX_site6062] | 8.29 ± 0.39
ATAAATATATATATCACACATATATAATTATATATA [CACACA_site4787] | 8.46 ± 0.3
TTTTGGTTAATTCCCCCCATTACATTATGTCATGTC [CACACA_negctrl_site229] | 10.185 ± 0.007
TATTACACATATTATACACACATATATTATATATAT [CACACA_site4951] | 8.69 ± 0.25
TATATCTGTATCATTACACACATGTATACTTATTTG [CACACA_site6134] | 8.74 ± 0.43
TACATACAGAAACACACACACACATATATATATATA [CACACA_site2919] | 10 ± 0.28
CATATACATAAACACACACACACATAAATAAATATA [CACACA_site4864] | 8.68 ± 0.54
TACAATTCGTAATACACACACATATATATATATATT [CACACA_site3751] | 8.62 ± 0.36
TTTGTTATGGTTTTCTCACACATATATATATATATA [CACACA_site4617] | 10.4 ± 0.36
TATATATATATATATTGTACTTATGTTTATATTCAT [XGTACX_site6258] | 10.1 ± 0.2
GATCACTGAATAAAGGCACACATCTGACTAATTTTT [CACACA_site66] | 8.36 ± 0.39
AATTAAAAAATTATCACACATATATATATATATATA [CACACA_site5789] | 10.3 ± 0.52
ATATAAATGTATATGACACACATATATATATATATA [CACACA_site889] | 9.91 ± 0.3
AAATGTTGAAATGATACACACATATATATATATATA [CACACA_site2517] | 10.3 ± 0.32
TATGTATATTTTAATTGTACGTGTATGGTTGTAAAT [XGTACX_site8738] | 8.79 ± 0.38

Sequence | gcPBM binding intensity (ln)
TATTCGTGCAATAATAGTACACTTATAAATTATTCA [XGTACX_site8993] | 8.595 ± 0.064
ATATTTTTTTTTTTATGTACTTATTTATAATTATTT [XGTACX_site5279] | 8.67 ± 0.37
AAAAAAAAAAAAAAAAATATATTTATGAAATAAAAA [TGCATGCA_negctrl_site262] | 8.405 ± 0.078
TATAATAATATTATAGTGCATATTATTTATATATAA [GTGCAC_site9820] | 8.22 ± 0.2
ATATATATATATATATGTACATATTTTTAATTATAA [XGTACX_site7444] | 9.86 ± 0.13
ACATAATATACTATTGTGCACATATATATATATATA [GTGCAC_site9761] | 10.1 ± 0.45
AATATATTTTAATACACACACACATATATATATATA [CACACA_site5969] | 10.3 ± 0.34
AAAATAAAAAGAAAAAATAAAAAGAAAAAATAAAAA [CACACA_negctrl_site120] | 8.33 ± 0.44
TTTTTTTTTTTGGTTACACACATTTGTATATTCTCA [CACACA_site134] | 8.69 ± 0.49
AACATATTTATGATGTGTACCTACATAATAGAATTT [XGTACX_site141] | 8.38 ± 0.32
ATTCTACACCCACATACACACATATATATATATATA [CACACA_site3426] | 10.2 ± 0.26
AAAAAAAACAGACACACACACACATATACATACATA [CACACA_site2665] | 8.41 ± 0.38
ATATATATATGTTACTGTACTAATTTATATGTTAAT [XGTACX_site3341] | 9.665 ± 0.064
ATTATATAATAATGCATGCACCTTATTTTCATTTCA [GTGCAC_site9922] | 9.99 ± 0.19
TTGTATTATTATGTTGCACACATTTTATATAAAATA [CACACA_site3641] | 9.06 ± 0.31
TAAAAAATAAGATATACACACATATATTTATTTATA [CACACA_site7158] | 8.09 ± 0.52
TTTTTTTTTTTCGGGGGTACTAATATATTATTAATA [XGTACX_site7809] | 10.4 ± 0.34
TACACAAGCGGACACACACACATATATATATATATA [CACACA_site4832] | 10.3 ± 0.13
TTTGAATAAAAACAAAAAATTAAATTAAATTAAATA [CACACA_negctrl_site312] | 8.15 ± 0.5
ATATATATATATATATGTACATATATTTTTATTTAT [XGTACX_site3508] | 10.3 ± 0.26
TTTGTCATTTTATTATGTACTCAGCATATAGGGGGG [XGTACX_site505] | 10.7 ± 0.13
GTGAATATTAAAAAATGTACACAATTATATGTATAT [XGTACX_site4834] | 8.49 ± 0.28
AAAAAAAAAAAACACACACACACACTAATATATAAA [CACACA_site8302] | 8.47 ± 0.56
TTTTTTAATTAATTACCTTTGAATGTGTATTAGGAC [GTGCAC_negctrl_site651] | 8.49 ± 0.26

Sequence | gcPBM binding intensity (ln)
ATGATTTGTCTGAAATGTACATATATATATATATAT [XGTACX_site5247] | 10.3 ± 0.47
TTAAAGGGAATGTATACACACGTTTCTCTATGTTAT [CACACA_site4793] | 8.59 ± 0.31
AAAAGGAACAGACACACACACATATATAAATATGTA [CACACA_site7656] | 8.4 ± 0.59
GTGTAAAAATTAAAGTGTACACATATATATATATAT [XGTACX_site2251] | 10.2 ± 0.31
AAGAATATTATAAACACACACTTTATAAAGAATTAT [CACACA_site4241] | 8.51 ± 0.52
ACTAATAAAGGTGTAATACACACTATAAAAAGGAAT [CACACA_site1124] | 8.88 ± 0.57
TTTAAAAATTTGATCAAACACACGTTGCATAAATTA [CACACA_site3945] | 8.87 ± 0.47
ATTGTGTTAATAAAATGTACATTTTCTCTACTTTAA [XGTACX_site1199] | 8.8 ± 0.35
ATAAAAAAAGGACACACACACATATATTTATTTATA [CACACA_site7438] | 8.66 ± 0.52
AAATTTTAATTAGGAACACACATATATATATATATA [CACACA_site5673] | 10.2 ± 0.24
TGTATGTATAATTGAGTGCACAGAAAAAAAAAAGAA | 9.6 ± 0.17
AAATTATAATATAATACACACATAAAAAAAAAATCA [CACACA_site3634] | 8.6 ± 0.43
CACAAAAATGTAATCACACATATATATATATATATA [CACACA_site5818] | 10.1 ± 0.38
AAATTTCAATAATCTACACACATAAAAAAACAAAAG [CACACA_site1702] | 8.82 ± 0.52
AAAAAAAAAATACATACACACACACCCACCCATATA [CACACA_site9187] | 9.14 ± 0.54
AAATGTTGAAATGATACACACATATAAATATAAATA [CACACA_site7229] | 8.53 ± 0.42
TTATATAAATATAAGGTGCTGGGGTTTATTACATAT [GTGCAC_site9909] | 9.03 ± 0.54
TTTTTTTTTAAAACATAATAAAAAATAAAACAACCT [GTGCAC_negctrl_site92] | 8.77 ± 0.28
ATATTGAAATGTTAATAGAAATATATGGTTAAATTG [XGTACX_negctrl_site212] | 8.34 ± 0.34
TATAATGAGGATAATAGTACATATGAATACAAAAAA [XGTACX_site3665] | 8.86 ± 0.45
GTAATACCCAAACACACACACATACCCATATATATA [CACACA_site5510] | 8.88 ± 0.52
AAATTATTATGAAATGGAAAATGCATAAATTGTTTT [XGTACX_negctrl_site206] | 8.63 ± 0.48
ATAATATATAATATAGTGCATTATTTATTAATTAAT [GTGCAC_site9852] | 8.56 ± 0.085
